High-throughput results (PubChem BioAssay)
This is a sample that favours compounds with a hit; in the whole collection about 0.36% have one here.
SNCA expr inh: inhibitors of alpha-synuclein (SNCA) gene expression; HEK-293 SNCA-luciferase knock-in, luminescence, 24 h; Potency, µM (titrated, usually from 57.2 µM), actives largely listed as inhibitors; 140,000 compounds, 0.17% hits; further: nearly all actives have a fitted effect of over 45% in size
HEK293 viab: counter-screen for SNCA expression inhibitors: cell viability; HEK-293-SNCA-luc viability, GF-AFC fluorescence, 24 h; Potency, µM (doses to about 57.1 µM), usual class: cytotoxic; 150,000 compounds, 0.12% hits; AID 1671193; further: nearly all actives have a fitted effect of over 30% in size
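HEK-293-SNCA-luc cells (1500/well) plated 24 h, then exposed 24 h to a dilution series; GF-AFC added 30 min at 37C, fluorescence 405/540 nm; normalised to medium-only and DMSO wells, Hill fit.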
GPT2 inh: blocks human glutamate pyruvate transaminase 2; Potency, µM (doses to about 57.7 µM), most hits filed as inhibitors; Recombinant GPT2, coupled pyruvate oxidase/HRP Amplex Red fluorescence; 100,000 compounds, 0.25% hits; further: nearly all actives have a fitted effect of over 60% in size
Target sequence (Q8TD30 whole entry, looked up): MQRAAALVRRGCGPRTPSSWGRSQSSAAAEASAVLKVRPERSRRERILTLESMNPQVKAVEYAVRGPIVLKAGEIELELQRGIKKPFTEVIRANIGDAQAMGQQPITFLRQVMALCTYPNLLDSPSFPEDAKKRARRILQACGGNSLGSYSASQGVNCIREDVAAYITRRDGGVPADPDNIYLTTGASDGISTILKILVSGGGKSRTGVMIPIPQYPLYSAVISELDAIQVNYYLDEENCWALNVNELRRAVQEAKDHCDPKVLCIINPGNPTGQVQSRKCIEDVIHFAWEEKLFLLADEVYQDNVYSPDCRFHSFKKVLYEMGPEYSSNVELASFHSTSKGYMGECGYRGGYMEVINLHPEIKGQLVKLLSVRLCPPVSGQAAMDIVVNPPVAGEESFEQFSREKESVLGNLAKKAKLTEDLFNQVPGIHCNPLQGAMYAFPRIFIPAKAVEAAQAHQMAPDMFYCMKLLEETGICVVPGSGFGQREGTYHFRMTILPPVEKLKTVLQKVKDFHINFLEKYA
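Fluorescence of coupled pyruvate oxidase/HRP/Amplex Red system (50uM Amplex, 30 min, dark) reports pyruvate formed by GPT2. Enzyme reaction: 10ng/uL GPT2, 2mM L-alanine, 250uM a-KG, 30 min room temperature, pH 7.5; 50uM AOA control.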
Hits are given with their value; – = inactive; ? = inconclusive; · = no result given; ! = not active in a repeat; [ ] = remark or other dose. The call rests on the fitted dose curve; in most records, active means well fitted curve in the direction sought with a large enough effect; inconclusive means small, poorly fitted or top-dose-only effect, or another doubt; inactive means no such curve, though single readings can be large; an effect the other way counts as inactive or inconclusive.

SMILES	SNCA expr inh	HEK293 viab	GPT2 inh
CCNc1cc(N2CCC(CCC(=O)NCCc3ccccn3)CC2)ncn1	?	–	?
Cc1ccc(OCCSc2nc3ccccc3n2CC(=O)N2CCCCC2)c(C)c1	–	14µM	·
COc1ccc(Nc2ccnc(N3CCN(C(=O)c4cccc(Cl)c4)CC3)n2)cc1	?	?	–
COc1ccc(-n2c(=O)c(C(=O)NCc3cccc(Cl)c3)nc3cccnc32)cc1	–	–	–
COc1ccc(Nc2ccnc(N3CCCC(C(=O)NCc4ccccc4)C3)n2)cc1 (stereo not given)	?	?	–
O=C(/C=C/c1ccc(O)c(O)c1)O[C@@H]1[C@@H](O)[C@H](OC2CCCCC2O)O[C@H](CO)[C@H]1O (stereo not given in full)	·	–	–
COCC1CCN(c2ccc(-c3nc(-c4ccccc4C)no3)cn2)C1 (stereo not given)	–	–	–
CC1CCCC[C@H]2C(=O)C=C[C@H](O)[C@@H]2CC(=O)O1 (stereo not given in full)	·	9.47µM	–
COc1cccc2c1c(O)c(C(=O)N(C)c1ccc(C(F)(F)F)cc1)c(=O)n2C	·	–	?
Cc1nn2c(c1-c1ccccc1OCc1ccccc1)N(Cc1ccccc1O)CCC2	?	–	–
C=CC(=O)Nc1cccc(Nc2nc(NC3CCC(N(C)C)CC3)nc3c2ncn3C(C)C)c1 (stereo not given)	3µM	?	–
Cc1coc2c1C(=O)C(=O)c1c-2ccc2c1CCCC2(C)C	–	–	14.1µM
CCS(=O)(=O)c1ncc(N(Cc2ccccc2)Cc2ccco2)c(C(=O)Nc2cccc(Cl)c2C)n1	–	–	·
COc1ccccc1-c1ccc(C(=O)N2CCC(C(=O)NCCCc3ccccc3)CC2)cc1	–	–[12.5 µM]	–
COc1ccccc1CNC(=O)C1CCCN1Cc1ccc(-c2cc(C)cc(C)c2)cc1 (stereo not given)	–	–	–
CCCNc1cc(N2CCC(CCC(=O)O)CC2)ncn1	1.1µM	–	–
CCOc1ccccc1CN1CCC([C@@H]2CNC[C@H]2CO)CC1	25.1µM	–[12.5 µM]	–
CN1CCN(c2ncc3nc(-c4cccs4)c(=O)n(Cc4cccs4)c3n2)CC1	–	?	·
CCNc1cc(N2CCC(CCC(=O)NCCN3CCCCCC3)CC2)ncn1	?	–	?
Cc1ccc(C(=O)Nc2cc3cc(Cl)ccc3oc2=O)cc1	–	–	·
O=C(NCc1ccccc1F)C1CCN(c2ccnc3ccnn23)CC1	–	–	–
CNC(=O)CCn1ncc2cc(OC3CCc4cccc(-c5ccc(OC)cc5)c43)ccc21 (stereo not given)	?	?	–
Cc1ccc(NC(=O)N2CCC[C@H]2c2nc(-c3ccc(F)cc3)n[nH]2)cc1C	–	–	–
COc1cccc(CN2C[C@H]3[C@H](C2)[S+](=O)([O-])C(C)(C)C(=O)N3CCOc2ccccc2)c1	–	–	–
CCCNC(=O)CCC1CCN(c2cc(NCCC)ncn2)CC1	3.2µM	–	–
SMILES	SNCA expr inh	HEK293 viab	GPT2 inh
O=C(NC1CCCCCC1)C1CN(c2ccnc3ccnn23)C1	–	–	?
CCCNc1cc(N2CCC(CCC(=O)NCc3ccccc3)CC2)ncn1	2.5µM	–	–
COc1ccc(OC)c(CN2CCCn3nc(C)c(-c4ccccc4OCc4ccccc4)c32)c1	?	4µM	–
CCc1ccccc1NC(=O)CN1C(=O)C(c2ccccc2)=NC12CCCC2	–	–[12.5 µM]	–
COc1ccc(-c2c(C(=O)NCc3ccc(F)cc3)nc3sccn23)cc1	–	–	–
Cc1ccc(C(=O)N(CCCN)C(c2nc3cc(Cl)ccc3c(=O)n2Cc2ccccc2)C(C)C)cc1 (stereo not given)	·	30µM	–
COc1ccccc1OC(C)C(=O)N1CCN(CCc2ccccn2)CC1 (stereo not given)	20µM	–	·
O=C(CCC1CCN(c2cc(NC3CC3)ncn2)CC1)NCC1CC1	1.41µM	–	–
CS(=O)c1ccc(-c2nc(-c3ccc(F)cc3)c(-c3ccncc3)[nH]2)cc1 (stereo not given)	12µM	–	–
CCCNc1cc(N2CCC(CCC(=O)NCC)CC2)ncn1	2.5µM	–	–
CN(C)C/C=C/C(=O)Nc1cccc(C(=O)Nc2cccc(Nc3ncc(Cl)c(-c4c[nH]c5ccccc45)n3)c2)c1	·	?	–
O=C(N1CCN(C/C=C/c2ccccc2)CC1)C12CNCC1CNC2 (stereo not given)	–	–	–
CN1CCN(c2ccc(-c3cc4c(ccn4C)c(C(=O)NCC4CCOCC4)n3)cc2)CC1	–	–	–
CCOC(=O)c1cc(S(=O)(=O)NCc2ccc(F)cc2)[nH]n1	–	–	·
Cc1ccc(-c2cccc(CN3CCCC(NC(=O)C4CC4)C3)c2)cc1Cl (stereo not given)	–	–	–
COc1ccccc1CNC[C@@H]1C=C(C)[C@H](Cc2nc3c(C)cccc3[nH]2)C[C@H]1C(C)C	?	35µM	–
N#Cc1ccc(Nc2nc(-c3ccc(O)cc3O)cs2)cc1C(F)(F)F	·	12µM	–
CCCS(=O)(=O)Nc1ccc(F)c(C(=O)c2c[nH]c3ncc(Cl)cc23)c1F	12µM	?	–
O=C(Cc1ccc(Cl)cc1)Nc1ccc2nn(-c3ccccc3)nc2c1	–	–	·
COc1ccc(C(=O)N2CCCN(c3cc(-c4ccc(Cl)cc4)[nH]n3)CC2)c(C)c1	–	–	–
CC(=O)Oc1c(-c2ccc(NC(=O)C3CC3)cc2)c(-c2ccc3c(c2)OCO3)nn1-c1cccc(C)c1	–	–	14µM
COc1ccccc1-c1cccc(CN2CCCC(C(=O)NCc3ccccc3)C2)c1 (stereo not given)	–	–	–
CCOCCNC(=O)C1CCCN1Cc1ccc(-c2cc(C)cc(C)c2)cc1 (stereo not given)	–	–	–
COc1ncccc1-c1nc2cc(C(=O)Nc3cccc(Cl)c3)ccc2o1	–	–[12.5 µM]	–
CN1CCN(Cc2ccc(NC(=O)Nc3ccc(Oc4cc(NC(=O)C5CC5)ncn4)cc3)cc2C(F)(F)F)CC1	0.48µM	?	?
SMILES	SNCA expr inh	HEK293 viab	GPT2 inh
Cc1cc(C)cc(-c2ccc(CN3CCCC(NC(=O)Cc4ccc(F)cc4)C3)cc2)c1 (stereo not given)	?	?	–
Cc1cc(C)c(NC(=O)Cn2c(=O)n(Cc3ccc(C(=O)NCc4ccco4)cc3)c(=O)c3sccc32)c(C)c1	25µM	?	·
CC(C)(C)c1ccc(-c2cc(C[C@H]3CNCC[C@H]3CC(=O)O)no2)cc1	–	–	–
NC[C@@](O)(c1ccc(Cl)cc1)c1ccc(-c2cn[nH]c2)cc1	·	24µM	–
CCOC(=O)c1ccc(O)cc1	–	–	–
CCNc1cc(N2CCC(CCC(=O)NCC3CC3)CC2)ncn1	?	–	–
COc1cccc([S+](=O)([O-])N2CCC(C(=O)N3CCC(N4Cc5cccn5C4=O)CC3)CC2)c1	–	–	–
COc1ccc(Nc2ccnc(N3CCCC(C(=O)NCc4ccccc4Cl)C3)n2)cc1 (stereo not given)	–	–	–
O=C(NCc1cccc(C(F)(F)F)c1)C1CCN(Cc2ccccc2-c2cccnc2)CC1	–	?	–
CN(C)C/C=C/C(=O)Nc1ccc(C(=O)Nc2cccc(Nc3ncc(Cl)c(-c4c[nH]c5ccccc45)n3)c2)cc1	0.171µM	?	–
O=C(NCc1cccc(Cl)c1)c1cn2cc(-c3ccc(C(F)(F)F)cc3)sc2n1	–	–	–
Cc1ccc(-c2nnc3ccc(C(=O)NCc4ccccc4F)cn23)cc1	–	–	?
Cc1cnc(Nc2ccc(OCCN3CCCC3)cc2)nc1Nc1cccc(S(=O)(=O)NC(C)(C)C)c1	–	?	–
O=C(O)Cc1cccc(OCCCN(Cc2cccc(C(F)(F)F)c2Cl)CC(c2ccccc2)c2ccccc2)c1	–	–	24µM
COc1ccc(Nc2ccnc(N3CCC(NC(=O)C4CCCC4)CC3)n2)cc1	–	–[12.5 µM]	–
